Bioassay records: PubChem BioAssay, National Center for Advancing Translational Sciences (NCATS)
TDP-43 yeast inh – TDP-43 toxicity inhibition in yeast; TDP-43 expressing yeast growth rescue, BacTiter-Glo, 24 h; Potency, µM (titrated, usually from 46.1 µM), without a hit: top-dose growth rescue (activation), actives largely listed as activators; hit rate 1.8% among 410,000; also: % of control where 0% means no effect; nearly all actives have a fitted effect of over 50% in size
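Galactose-induced TDP-43 yeast, OD600=0.02, compound pinned; 24 hr, 30 deg C; BacTiter-Glo luminescence for growth. Inhibitors of TDP-43 toxicity read as activators.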
aSyn yeast inh – rescues yeast growth from alpha-synuclein toxicity | Potency, µM (highest dose often 46.1 µM), inactives show at the top dose growth rescue (activation), hits mostly activators | Yeast expressing alpha-synuclein, growth rescue, BacTiter-Glo, 24 h | hit rate 0.14% among 370,000; also: % of control where 0% means no effect; nearly all actives have a fitted effect of over 65% in size
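Readout is rescue of growth in alpha-synuclein-expressing yeast, so inhibitors of toxicity appear as activators. Growth after 24 hr at 30 deg C in galactose medium is quantified by luminescence.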
FUS yeast rescue – FUS proteinopathy suppression in yeast; S. cerevisiae FUS-expressing, growth rescue, OD600, 24 h; Potency, µM (highest dose often 76.6 µM), most hits filed as activators; hit rate 0.24% among 390,000;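 also: plate controls were DMSO vehicle for no effect and reference control for full effect; nearly all actives have a fitted effect of over 55% in size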
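Steps: raffinose overnight preculture; dilution to OD 0.005 in 2% galactose minimal medium; compound addition (concentration series); 24hr at 30C, 99% humidity; absorbance read at 600 nm.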
Abeta rescue – restores growth of yeast expressing A-beta42 peptide; yeast expressing A-beta42, growth rescue, OD600, 48 h; response scale: 0% DMSO, 100% iron-clioquinol control; Potency, µM (doses to about 46.1 µM), usual class: activators; hit rate 0.063% among 410,000; also: nearly all actives have a fitted effect of over 55% in size
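Yeast growth medium received pinned compounds, then yeast cells expressing toxic A-beta were added; plates incubated at 30 C for 48 hr. Growth read as absorbance at 600 nm, normalized to DMSO and equimolar FeCl3 plus clioquinol controls.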
MmCpn inh – M. maripaludis TRiC chaperonin inhibition; purified Mm-Cpn ATPase, ADP Transcreener TR-FRET; Potency, µM (series often up to 76.9 µM), for inactives: at the top dose activity, negative = inhibition, actives largely listed as inhibitors; hit rate 0.031% among 330,000; AID 504842; also: % is scaled to controls: 0 for no effect and ±100 for the full control effect; nearly all actives have a fitted effect of over 80% in size
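ATPase read-out: TR-FRET ADP immunoassay (anti-ADP Eu cryptate vs ADP-d2), ex 320 nm, em 590/665 nm; signal drops as ADP forms. Enzyme 25 nM, ATP 10 uM, 30 min at 37°C after 10 min compound preincubation.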
ClpP mod – qHTS Assay for Activators of ClpP; ATP-dependent Clp protease proteolytic subunit (Bacillus subtilis (strain 168)), P80244; purified B. subtilis ClpP, FRET peptide cleavage, 20 min; Potency, µM (top dose mostly 57.5 µM), inactives show at the top dose activity change, negative = active; hit rate 1.9% among 340,000; AID 651965, 2013; active = well fitted falling curve with a large enough effect; inconclusive = small, poorly fitted or top-dose-only effect; inactive = no such curve, though single readings can be large or run the other way; also: the source files actives as falling curves though it sought activators and does not explain the sign; nearly all actives have a fitted effect of over 65% in size
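FRET quenching reversal measured ClpP activation: 10 microg/mL B. subtilis ClpP at pH 8 with the FRET-FV decapeptide, read at 430 nm after 320 nm excitation. The 20-min minus 0-min signal was scaled between DMSO/no-enzyme wells and ADEP (5.8 microM final).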
* marks the source's active call; other numbers are inactive results; i = inactive; ? = inconclusive; . = no result shown; ! = not active in a repeat; [ ] = remark or other dose. Rows were chosen to be rich in hits. Some 3.6% of all compounds tested hit in one or more screens of this group. Unless noted, calls follow the shape of the dose curve; as a rule, active = well fitted curve in the direction sought with a large enough effect; inconclusive = small, poorly fitted or top-dose-only effect, or another doubt; inactive = no such curve, though single readings can be large; an effect the other way counts as inactive or inconclusive. Potency is read from the fitted curve at half-maximal effect.

SMILES | TDP-43 yeast inh | aSyn yeast inh | FUS yeast rescue | Abeta rescue | MmCpn inh | ClpP mod
COc1cc(Cl)c(NC(=O)c2cc(S(=O)(=O)N3CCOCC3)cn2C)c(OC)c1 | 5% | . | i | i | . | 0%
CC(NC(=O)CCSc1nc(-c2ccc3c(c2)OCO3)cc(C(F)(F)F)n1)c1ccccc1 (centres undefined) | -8% | -3% | i | i | -1% | 32µM*
C/C(=N\NC(=S)NCc1ccccc1)c1ccco1 | ? | -12% | i | 11µM* | -1% | -1%
C/C(=N\NC(=O)c1c(Cl)c(C)nn1C)c1ccc(NC(=O)COc2ccc(Cl)cc2C)cc1 | -2% | 5% | i | i | 2% | 25µM*
CCc1ccc(CNC(=O)c2c(C)oc3ncn(CC(C)C)c(=O)c23)cc1 | 25µM* | . | i | i | . | -5%
CC(CNC(=O)CCCn1c(=O)c2cccn2c2ccc(F)cc21)c1ccccc1 (centres undefined) | 25µM* | . | ? | i | . | -17%
CCCOc1ccc(F)cc1-c1cc(C(=O)NCc2ccco2)[nH]n1 | 14µM* | ? | i | i | . | -2%
Cc1cc(C)cc(NC(=O)c2cccc(N3CCCS3(=O)=O)c2)c1 | 2% | . | i | i | . | -2%
CC1CCCN(C(=O)c2cc(-c3cccs3)nc3ccccc23)C1 (centres undefined) | ? | -23% | i | i | -4% | .
CC1(c2ccc(OC(F)F)cc2)NC(=O)N(CC(=O)Nc2ccccc2)C1=O (centres undefined) | -5% | 1% | i | i | 0% | .
COc1ccc(N(Cc2ccccc2)C(=O)c2nc(S(C)(=O)=O)ncc2Cl)cc1 | 0% | . | i | i | . | -5%
NC(=O)c1cn(-c2ccccc2)nc1-c1cccnc1 | 13µM* | 0% | i | i | 1% | -4%
CCc1cc2c(=O)[nH]c(N3CCCC3)nc2s1 | 30% | 0% | i | i | 1% | -1%
COc1ccc(S[C@]2(C(=O)NCCCN(C)C)CC(=O)N[C@@H]2c2ccc(OC)cc2)cc1 | . | . | i | . | . | .
O=C(Nc1ccccc1)O/N=C/c1ccc(F)cc1 | 10µM* | -13% | i | i | 0% | -1%
COC(=O)[C@]12C[C@H](CC(=O)NCCCCc3ccccc3)C(=O)N(Cc3cccc4ccccc34)C1=C[C@H](COCc1ccccc1)O[C@@H]2C | . | . | i | . | . | .
CC(C)CN1CCNC(=O)C1CC(=O)NCCc1cnn(-c2ccccc2)c1 (centres undefined) | 0% | -1% | i | i | 2% | .
Cc1nc2ccc(N)cc2c(=O)n1Cc1ccc(Cl)cc1 | 8% | 3% | i | i | 0% | 35µM*
COC(=O)c1cc2c(=O)n3ccccc3nc2n(Cc2cccnc2)c1=N | 16% | 1% | i | i | . | 6.3µM*
CSc1nc(Oc2ccc(=O)n(C)n2)nc(N(C)C)n1 | -5% | 4% | i | i | 0% | -3%
COc1ccc(-c2csc(CCn3nc(C)cc3C)n2)cc1 | 18µM* | -7% | i | i | -6% | .
CCc1ccccc1NC(=O)N1CC(C)Sc2ccccc21 (centres undefined) | 29% | . | i | i | . | -1%
CCC(C)NC(=O)CSC1=Nc2ccccc2C2=NC(CC(=O)NCc3ccccc3)C(=O)N12 (centres undefined) | 5% | 2% | i | i | 0% | 28µM*
O=C(NCc1ccco1)C1CCCN(S(=O)(=O)c2ccc(F)cc2)C1 (centres undefined) | . | . | i | . | . | .
Nc1ccc(NC(=O)c2cccc(C(=O)Nc3ccc(N)cc3Cl)c2)c(Cl)c1 | -16% | -1% | 11µM*! | i | 0% | 0%
SMILES | TDP-43 yeast inh | aSyn yeast inh | FUS yeast rescue | Abeta rescue | MmCpn inh | ClpP mod
CC(C)NC(C(=O)Nc1cc(Cl)cc(Cl)c1)c1ccccc1 (centres undefined) | -12% | 2% | i | i | -2% | 28µM*
Cc1ccc(/C=C2\OC(=O)c3ccccc32)cc1 | -18% | -7% | i | i | 1% | 28µM*
CC(C)C(=O)N1c2nc(C(C)C)nn2C2(CCCCC2)[C@@H]2CCCC[C@@H]21 | -14% | . | i | i | . | -1%
CC(=O)NCCCc1ccc(C(=O)COC(=O)CNC(=O)c2ccc3ccccc3c2)cc1 | . | 8% | . | . | . | -17%
O=C(O)CCCCCCCCc1cn(CCc2c[nH]c3ccccc23)nn1 | 13µM* | -10% | i | i | -12% | -1%
Cc1ccc(-c2noc(-c3cc4ccccc4oc3=O)n2)cc1 | 8% | -1% | i | i | -1% | -7%
Cc1cccc(C)c1NC(=S)Nc1ccccc1C(=O)NCc1ccco1 | 18% | -2% | . | i | -2% | 25µM*
COc1ccc(OCC(=O)OC2CCN(C)CC2)cc1 | -9% | 3% | i | i | 4% | 16µM*
COc1ccccc1C(=O)NC(CCSC)C(=O)NNC(=O)c1ccccc1O (centres undefined) | 7% | -9% | i | i | -1% | ?
Cc1ccc([C@@H]2CC=C(C(=O)O)[C@H](c3ccc(F)cc3)N2S(=O)(=O)c2ccc(C)cc2)cc1 | -37% | 1% | i | i | 1% | -1%
O=C(c1ccc2c(=O)n(Cc3ccco3)c(=S)[nH]c2c1)N1CCN(Cc2ccc3c(c2)OCO3)CC1 | . | 2% | . | . | . | 0%
COc1ccc(CCNc2cc(C)nc3c(-c4ccccc4)cnn23)cc1OC | -18% | -8% | ? | i | -8% | 28µM*
COc1ccc(S(=O)(=O)Nc2cc(Cl)ccc2OC)cc1 | 3.2µM* | 24% | . | i | ? | 1%
C=CCSc1n[nH]c2nc3c(c(=O)n12)C1(CCCC1)Cc1ccccc1-3 | 16% | -9% | . | i | -3% | ?
CC1CCN(c2ccc(-c3cccc(NS(=O)(=O)c4ccc(F)cc4F)c3)nn2)CC1 | -4% | . | ? | i | . | -4%
COc1ccc(C(O)c2nc(/C=C/c3ccc(C(F)(F)F)cc3)cs2)cc1 (centres undefined) | ? | ? | i | i | . | 25µM*
Cc1c(Cl)cccc1-c1ccc(C(=O)Nc2ccc(F)cc2)o1 | 7% | . | i | i | . | ?
